Results on 14 compounds are retold here after PubChem BioAssay (NCI).

The panel holds about 83,000 compounds, 20% with a hit somewhere; the sample as a whole holds those more often.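 Cells were grown in 96-well plates and exposed to the test compound at a single concentration for 48 hours; results are reported as percent growth, with values below 10 considered active.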 Unmarked numbers belong to inactive results. The source made the active and inactive calls.

Among the test systems are HCT-15 colon; HT29 colon; SNB-75 CNS; SNB-19 CNS; PC-3 prostate; SK-MEL-5 melanoma; UACC-62 melanoma; LOX IMVI melanoma; SK-MEL-28 melanoma; U251 CNS.
Holding throughout (experiment): NCI-60 one-dose screen, 48 h (100 = growth as untreated, 0 = no growth, -100 = all killed)
What all share (conditions): 10 µM unless noted

Take `Cc1ccc2c(C(C[N+](=O)[O-])c3cccs3)c(-c3ccccc3)[nH]c2c1` (stereo not drawn): the growth in the assay on HCT-15 colon was 20%; with HT29 colon it was 9.87% (active); with SNB-75 CNS, -37.2% (active); in the assay on SNB-19 CNS, 37.8%; in the assay on PC-3 prostate, 28%; in the assay with SK-MEL-5 melanoma it was 36.3%. Moreover, the growth in the assay on UACC-62 melanoma was 38.3%; in the assay with LOX IMVI melanoma it was 31.7%; in the assay on SK-MEL-28 melanoma it was 49.4%.
With `COc1cc2c(cc1OCCCn1c(-c3ccccn3)nc3ccccc31)N=C[C@@H]1CCCN1C2=O`, the growth in the assay on HCT-15 colon was -22.7% (active); with HT29 colon, -26.7% (active); in the assay on SNB-75 CNS it was 23.3%; in the assay with SNB-19 CNS, 27.2%; in the assay with PC-3 prostate, 12.8%; with SK-MEL-5 melanoma, -69.7% (active). Besides, the growth was -75.9% (active) in the assay on UACC-62 melanoma, -7.37% (active) with LOX IMVI melanoma and 5.44% (active) in the assay with SK-MEL-28 melanoma.
Regarding `C[C@@H]1O[C@@H](O[C@H]2C[C@@H](O)[C@]3(CO)C4C(CC[C@]3(O)C2)[C@@]2(O)CC[C@H](C3=CC(=O)OC3)[C@@]2(C)C[C@H]4O)[C@H](O)[C@H](O)[C@H]1O` (stereo partly drawn), the growth was -74.6% (active) in the assay on HCT-15 colon; -85.2% (active) in the assay with HT29 colon; -83.9% (active) with SNB-75 CNS; -94.6% (active) with SNB-19 CNS; 6.86% (active) in the assay on PC-3 prostate; -95.5% (active) in the assay on SK-MEL-5 melanoma. Also, the growth in the assay on UACC-62 melanoma is -66.5% (active); in the assay with LOX IMVI melanoma, -88.2% (active); in the assay on SK-MEL-28 melanoma it was -87.6% (active).
Regarding `CC(=O)O[C@H]1C(=O)[C@@]2(C)[C@H]([C@H](OC(=O)c3ccccc3)[C@]3(O)C[C@H](OC(=O)[C@H](OC(=O)OC[C@H]4COC(C)(C)O4)[C@@H](NC(=O)c4ccccc4)c4ccccc4)C(C)=C1C3(C)C)[C@]1(OC(C)=O)CO[C@@H]1C[C@@H]2O`, the growth in the assay with HCT-15 colon is 5.28% (active); in the assay with HT29 colon it was 2.46% (active); in the assay with SNB-75 CNS, -20.5% (active); in the assay on SNB-19 CNS, 11.9%; in the assay on PC-3 prostate it was 21%; in the assay on SK-MEL-5 melanoma, 18.2%. The growth with UACC-62 melanoma is 21.7%; with SK-MEL-28 melanoma, 49.7%.
For the compound `COC(=O)[C@@H](C)C[C@H](Cc1ccccc1)NC(=O)c1csc([C@@H](C[C@H](C(C)C)N(C)C(=O)[C@@H](NC(=O)[C@H]2CCCN2C)C2CC2)OC(C)=O)n1`, the growth with HCT-15 colon is 18.3%; in the assay on HT29 colon, 6.25% (active); with SNB-75 CNS, 28.9%; with SNB-19 CNS, 75.6%; with PC-3 prostate it was 8.37% (active); in the assay with SK-MEL-5 melanoma, -52.1% (active). For the same compound, the growth with UACC-62 melanoma was 41.2%; in the assay on LOX IMVI melanoma it was 15%; in the assay on SK-MEL-28 melanoma it was 56.4%.
As for `C#C[C@]1(OC(=O)CCCCCC)CC[C@H]2[C@@H]3CCC4=CC(=O)CC[C@@H]4[C@H]3CC[C@@]21C`, the growth in the assay on HCT-15 colon is 39.9%; in the assay on HT29 colon it was 9.11% (active); with SNB-75 CNS, 81.5%; in the assay with SNB-19 CNS it was 53.7%; in the assay on PC-3 prostate, 32.7%; in the assay on SK-MEL-5 melanoma, 20.5%. The growth is 25.6% in the assay on UACC-62 melanoma, 8.13% (active) in the assay with LOX IMVI melanoma and 43.3% in the assay on SK-MEL-28 melanoma.
Turning to `N#C[Se]CCN1C(=O)c2ccccc2C1=O`, the growth with HCT-15 colon was 53.2%; in the assay on HT29 colon, 13.9%; with SNB-75 CNS, 2.39% (active); in the assay with SNB-19 CNS it was 38%; in the assay with PC-3 prostate, 41.8%; with SK-MEL-5 melanoma it was 1.73% (active). The growth was 22.7% with UACC-62 melanoma, 5.83% (active) in the assay with LOX IMVI melanoma and 25.9% with SK-MEL-28 melanoma.
For the compound `Cc1cc(N(CCCl)CCCl)ccc1C=Nc1ccc(-c2csc(Cc3ccccc3)n2)cc1`, the growth with HCT-15 colon was 76.1%; in the assay with HT29 colon, 88.3%; in the assay on SNB-75 CNS, 50.3%; in the assay with SNB-19 CNS, 81.1%; with PC-3 prostate, 53%; in the assay with SK-MEL-5 melanoma, 84.1%. Moreover, the growth with UACC-62 melanoma is 48.6%; in the assay on LOX IMVI melanoma, 63.2%; with SK-MEL-28 melanoma, 90.5%.
Take `Clc1cc(N2CC2)nc(N2CC2)n1`: the growth was 72.5% with HCT-15 colon; 79.8% in the assay with HT29 colon; 70.6% with SNB-75 CNS; 65.9% with SNB-19 CNS; 73.9% in the assay with SK-MEL-5 melanoma; 54.4% in the assay with UACC-62 melanoma. Moreover, the values for the growth in the assay with LOX IMVI melanoma and in the assay with SK-MEL-28 melanoma were 51.7% and 92.1%, respectively.
As for `CNC(=O)Oc1cccc(C(F)(F)F)c1`, the growth is 117% in the assay on HCT-15 colon; 108% in the assay with HT29 colon; 113% with SNB-75 CNS; 114% in the assay with U251 CNS; 104% in the assay on PC-3 prostate; 105% in the assay with SK-MEL-5 melanoma. The growth with UACC-62 melanoma is 97.7%; in the assay on SK-MEL-28 melanoma, 105%.
For the compound `C=CCc1cc2c(cc1OCC)OCO2`, the growth in the assay with HCT-15 colon was 96.5%; with HT29 colon, 87.7%; with SNB-75 CNS, 106%; in the assay on U251 CNS, 107%; with PC-3 prostate, 80.8%; in the assay on SK-MEL-5 melanoma, 103%. Further, the growth was 108% with UACC-62 melanoma, 94.2% in the assay on LOX IMVI melanoma and 102% in the assay with SK-MEL-28 melanoma.
`CC(=O)O[C@H]1CC[C@@]2(C)C(=CC[C@H]3[C@@H]4C[C@@H](N5CC5)[C@H](C(C)=O)[C@@]4(C)CC[C@@H]32)C1`: the growth in the assay with HCT-15 colon is 91.6%; with HT29 colon it was 85.9%; in the assay on SNB-75 CNS it was 79.2%; with U251 CNS, 91.5%; with PC-3 prostate it was 77.9%; in the assay with SK-MEL-5 melanoma, 85.2%. Further, the growth in the assay with UACC-62 melanoma is 92.8%; in the assay with LOX IMVI melanoma, 87.6%; in the assay with SK-MEL-28 melanoma, 102%.
Regarding `CCCCCCCC(=O)OCC(=O)[C@]1(O)Cc2c(O)c3c(c(O)c2[C@@H](OC2CC(N)C(O)C(C)O2)C1)C(=O)c1c(OC)cccc1C3=O` (stereo partly drawn), the growth in the assay on HCT-15 colon was -61.5% (active); with HT29 colon, -63.5% (active); in the assay on SNB-75 CNS, -79.5% (active); in the assay with U251 CNS, -46.5% (active); with PC-3 prostate it was -100% (active); in the assay on SK-MEL-5 melanoma, -91.2% (active). For the same compound, the growth with UACC-62 melanoma was -75.4% (active); with LOX IMVI melanoma, -4.4% (active); with SK-MEL-28 melanoma it was -84% (active).
Take `CC(=O)O[C@H](C[C@H](C(C)C)N(C)C(=O)[C@@H](NC(=O)[C@H]1CCCN1C)C(C)C)c1nc(C(=O)N[C@@H](Cc2ccccc2)C[C@H](C)C(=O)O)c(C)s1`: the growth with HCT-15 colon is 17.7%; with HT29 colon, 2.64% (active); in the assay with SNB-75 CNS, 50.5%; in the assay with U251 CNS it was 5.53% (active); in the assay on PC-3 prostate, 19.2%; in the assay on SK-MEL-5 melanoma, -19.2% (active). The growth in the assay with UACC-62 melanoma was 39.3%; in the assay with LOX IMVI melanoma it was 27.4%; in the assay on SK-MEL-28 melanoma it was 61.9%.
